Screening results as filed in PubChem BioAssay.
A selection: hits, their analogues and other compounds. The true share with any hit is near 7.5%.
SMN2 splice up: SMN2 splice variant enhancement; HEK293 SMN2-luciferase splicing reporter, luminescence, 30-36 h; Potency, µM (series often up to 46.1 µM), inactives show at the highest dose activity change, positive = activation, most hits filed as activators; AID 1458; 2.8% of 210,000 active; further: % of control where 0% means no effect; nearly all actives have a fitted effect of over 55% in size
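HEK293 cells carry an SMN2 […]–luciferase reporter in which exon 7 inclusion puts luciferase in frame. Cells were plated 10-12 h before compound addition, then incubated 30-36 h at 37C. ONE-Glo luminescence was read; sodium butyrate at 4.5 mM final served as control.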
Luc counter: blocks Kinase-Glo luciferase, a counter-screen artifact | Q27757 | Kinase-Glo luciferase, ATP luminescence, 8 min | Potency, µM (top dose mostly 38.3 µM), inactives show at the top dose activity change, negative = inhibition, usual class: inhibitors | 0.28% of 200,000 active; further: on the % scale 0 is the no-effect control and ±100 the full control effect; nearly all actives have a fitted effect of over 60% in size
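Inhibition of Kinase-Glo luciferase light generation was assessed at 10 uM ATP in pH 7.2 imidazole buffer, with luminescence measured after eight minutes at ambient temperature.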
FLuc counter: counter-screen for miR-21 project: firefly luciferase inhibitors or activators. 6.9% of 360,000 active. purified FLuc, Km substrates, luminescence inhibition. Potency, µM (titrated, usually from 57.5 µM), for the others: at the top dose activity change, negative = inhibition, actives largely listed as inhibitors. P08659;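 further: plate controls were vehicle for no effect and reference inhibitor for full effect; nearly all actives have a fitted effect of over 55% in size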
Target sequence (P08659 whole entry, looked up): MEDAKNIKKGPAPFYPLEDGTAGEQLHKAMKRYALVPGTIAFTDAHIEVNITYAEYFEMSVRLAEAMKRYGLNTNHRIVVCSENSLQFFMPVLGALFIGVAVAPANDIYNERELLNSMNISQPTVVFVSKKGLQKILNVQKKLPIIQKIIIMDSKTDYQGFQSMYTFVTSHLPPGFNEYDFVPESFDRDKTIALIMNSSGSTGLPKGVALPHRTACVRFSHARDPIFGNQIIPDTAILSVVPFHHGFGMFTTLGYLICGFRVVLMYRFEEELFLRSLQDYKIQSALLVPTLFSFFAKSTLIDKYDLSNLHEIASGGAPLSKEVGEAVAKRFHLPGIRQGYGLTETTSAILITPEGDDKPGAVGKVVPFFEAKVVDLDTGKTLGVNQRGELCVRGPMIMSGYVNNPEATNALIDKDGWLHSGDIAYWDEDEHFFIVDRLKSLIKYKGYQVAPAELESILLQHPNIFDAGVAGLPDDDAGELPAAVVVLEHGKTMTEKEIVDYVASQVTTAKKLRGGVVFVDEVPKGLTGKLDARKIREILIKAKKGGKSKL
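Purified P. pyralis luciferase, 10 nM final, with Km-level 10 uM D-luciferin and 10 uM ATP in 50 mM Tris acetate pH 7.5, 10 mM Mg acetate, 0.01% Tween-20, 0.05% BSA; 6-point qHTS titration about 60 µM downward; luminescence read.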
ELG1 genotoxic: inducers of genotoxicity in HEK293T ELG1-luciferase cells. AID 504466. HEK293T ELG1-luciferase reporter, luminescence, 16 h. Potency, µM (series often up to 46 µM), for inactives: at the highest dose activity change, positive = activation, actives largely listed as activators. 1.3% of 330,000 active; further: % of control where 0% means no effect; nearly all actives have a fitted effect of over 60% in size
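16 hr compound incubation (37 °C, 5% CO2) of HEK293T cells carrying luciferase-tagged ELG1; luciferase then measured by ONE-Glo luminescence after 30 min at RT.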
Rab9 promoter act: Rab9 promoter activation; Huh7 Rab9 promoter-luciferase reporter, luminescence, 24 h; Potency, µM (doses to about 9.22 µM), inactives show at the top dose activation, negative = inhibition, most hits filed as activators; 2.8% of 320,000 active; further: % of control where 0% means no effect; nearly all actives have a fitted effect of over 60% in size
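Luminescence from Amplite-detected luciferase (10 minutes, ambient) reports Rab9 promoter activation. Before that, stable Rab9-luciferase Huh7 cells (1500/well, reduced-serum OP-MEM I plus 10% FBS) were exposed to compound for 24 hours at 37C.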
NPC1 prom act: NPC1 promoter activation | 2.4% of 320,000 active | Huh7 NPC1 promoter luciferase reporter, 24 h | Potency, µM (titrated, usually from 9.22 µM), for the others: at the highest dose activation, actives largely listed as activators | AID 485313; further: % of control where 0% means no effect; nearly all actives have a fitted effect of over 60% in size
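Readout is luciferase luminescence, reflecting NPC1 promoter activation in stably transfected Huh7 cells after 24 h compound exposure at 37 °C in reduced-serum medium with 10% FBS.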
Active calls of the source: *; [ ] = dose if it differs, or a comment. The call rests on the fitted dose curve; in most records, active means well fitted curve in the direction sought with a large enough effect; inconclusive means small, poorly fitted or top-dose-only effect, or another doubt; inactive means no such curve, though single readings can be large; an effect the other way counts as inactive or inconclusive. Potency means the concentration at half of the fitted maximal effect.

CCCCCCC[C@@H](C/C=C/CCC(=O)N(C)C/C(=C/Cl)C/C(=C\C(=O)N1CC(OC)=CC1=O)OC)OC was read as ELG1 genotoxic 2.06µM*.
Screening COc1cc(/C=C2\SC(=S)N(NC(=O)c3ccccc3OC)C2=O)ccc1O returned FLuc counter 4.26µM*, ELG1 genotoxic 4.4%, Rab9 promoter act -3.0% and NPC1 prom act -3.8%.
Screening Cc1occc1C(=O)NNC(=O)c1cccc(F)c1 returned SMN2 splice up 12.0%, Luc counter 2.6%, FLuc counter -2.1%, ELG1 genotoxic 2.6%, Rab9 promoter act 7.6% and NPC1 prom act -0.1%.
`Cc1cc(C(=O)CSc2nc(N)cc(N)n2)c(C)n1C1CC1` gave SMN2 splice up -13.8%, Luc counter 9.5%, FLuc counter -4.0%, ELG1 genotoxic -12.3%, Rab9 promoter act -4.0% and NPC1 prom act -2.4%.
`COc1ccc(OCC(=O)N2CCN(C(=O)c3ccc(OC)cc3)CC2)cc1` gave SMN2 splice up -7.0% and FLuc counter -7.8%.
`CCCn1c(SCC(=O)NC2CCCC2)nnc1C(C)C` gave FLuc counter 1.7%, ELG1 genotoxic -10.5%, Rab9 promoter act 0.0% and NPC1 prom act 4.6%.
For Cc1ccc(-c2cc(C(=O)Nc3cc(C)ccc3O)no2)cc1 the results were FLuc counter inconclusive, ELG1 genotoxic 9.2%, Rab9 promoter act inconclusive and NPC1 prom act inconclusive.
`COc1cccc([C@@H]2Oc3ccc(OC)cc3C(=O)[C@H]2O)c1` gave SMN2 splice up 5.01µM*, Luc counter 2.6%, FLuc counter -22.7%, ELG1 genotoxic 7.31µM*, Rab9 promoter act inconclusive and NPC1 prom act inconclusive.
Screening Cc1ccc2c(C)c(C(=O)N(Cc3ccc(F)cc3)C3CCS(=O)(=O)C3)oc2c1 (stereo not given) returned FLuc counter 0.2%, ELG1 genotoxic -3.8%, Rab9 promoter act -9.0% and NPC1 prom act -12.1%.
For Cc1ccccc1-n1c(C)cc(/C=N/Nc2ccc([N+](=O)[O-])cn2)c1C the results were SMN2 splice up 22.6%, Luc counter -4.5%, FLuc counter inconclusive, ELG1 genotoxic inconclusive, Rab9 promoter act inconclusive and NPC1 prom act inconclusive.
Screening O=C(NCc1ccc(-c2nc3ccccc3s2)cc1)c1ccc(Br)o1 returned SMN2 splice up -20.7%[1.84 µM], Luc counter -3.1%, FLuc counter 10.7µM*, ELG1 genotoxic inconclusive, Rab9 promoter act 23.6% and NPC1 prom act 14.4%.
`O=C(c1cc(COc2ccc(F)cc2F)on1)N1CCN(C(=O)c2ccco2)CC1` gave FLuc counter -11.7%, ELG1 genotoxic -8.2%, Rab9 promoter act -3.3% and NPC1 prom act 0.5%.
Screening CC(C)(C)C(=O)Nc1ccc(C(=O)Nc2cccc(Oc3ccc(C(=O)O)c(C(=O)O)c3)c2)cc1 returned FLuc counter 1.51µM*, ELG1 genotoxic -3.5%, Rab9 promoter act 0.0% and NPC1 prom act 4.0%.
For O=C(Nc1ccc(N2CCCC2)c(Cl)c1)c1ccco1 the results were SMN2 splice up 6.31µM*, Luc counter -12.3%, FLuc counter 4.78µM*, ELG1 genotoxic inconclusive, Rab9 promoter act 0.501µM* and NPC1 prom act 1.41µM*.
`CN(C)CCCNc1c2c(nc3cc(-c4cccc(F)c4)nn13)CCC2` gave Luc counter 0.3%, FLuc counter 0.6%, ELG1 genotoxic 3.6%, Rab9 promoter act -1.7% and NPC1 prom act -4.3%.
Screening C=C1C=C(C(F)F)n2ncc(C(=O)Nc3ccc(C(C)CC)cc3)c2N1 (stereo not given) returned FLuc counter 0.4%.
O=C(NC(=S)NCC1COc2ccccc2O1)c1ccccc1 (stereo not given) was read as SMN2 splice up -32.7%, Luc counter 2.8%, FLuc counter inconclusive, ELG1 genotoxic -0.3%, Rab9 promoter act -0.4% and NPC1 prom act -0.1%.
